From PubChem BioAssay (Tox21)
Records with an inconclusive call do not appear. Active and inactive are the calls of the source. Unless noted, the call rests on the fitted dose curve.

What was measured:
[1] = qHTS assay to identify small molecule agonists of the sonic hedgehog signaling (Shh) pathway (AID 1259368);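 further: NIH/3T3-derived 3T3Gli1-Luc cells carrying a stable Gli1-driven firefly luciferase reporter; series mostly up to about 92 µM; nearly all actives have a fitted effect of over 15% in size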
Summary of the method: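 Steps: seed 3T3 Gli1-Luc cells, incubate 4 hr at 37 C, pin-transfer compounds in DMSO alongside a positive control, incubate 24 hr, add luciferase detection reagent, wait 30 min at room temperature, read luminescence.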

[2] = qHTS assay to identify small molecule antagonists of the sonic hedgehog signaling (Shh) pathway (AID 1259369); further: nearly all actives have a fitted effect of over 45% in size
Summary of the method: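 Inhibition of Shh signalling is measured as reduced Gli1-response-element firefly luciferase output in an NIH/3T3-derived stable reporter clone stimulated with conditioned medium for 24hr.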

[3] = target: Estrogen receptor beta (Homo sapiens) (UniProt Q92731); assay: qHTS assay to identify small molecule agonists of the estrogen receptor beta (ER-beta) signaling pathway (AID 1259377; active means well fitted activation curve with a large enough effect in the signal ratio in the repeat runs, not every such curve was filed as active; the % refers to the signal ratio)
Summary of the method: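 ER-beta-UAS-bla HEK293T cells in medium with 2% charcoal-stripped FBS were exposed to compounds for 16 h at 37C. Beta-lactamase reporter activity was read as fluorescence after 2 h with LiveBLAzer B/G FRET substrate at room temperature.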

[4] = target: Estrogen receptor beta (Homo sapiens) (UniProt Q92731); assay: qHTS assay to identify small molecule antagonists of the estrogen receptor beta (ER-beta) signaling pathway (AID 1259378; active means well fitted inhibition curve with a large enough effect in the signal ratio in the repeat runs, not every such curve was filed as active; the % refers to the signal ratio)
Summary of the method: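 ER-beta-UAS-bla HEK293T cells in 2% charcoal-stripped FBS medium treated with compound plus 1nM final 17-beta-estradiol for 16 hr at 37C. Beta-lactamase reporter read by FRET substrate fluorescence after 2 hours at room temperature.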

[5] = qHTS assay to identify small molecule agonists of the androgen receptor (AR) signaling pathway in the presence of an antagonist - cell viability counter screen (AID 1259379; active means well fitted curve in the direction sought with a large enough effect in the repeat runs; an effect the other way counts as inactive or inconclusive;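 further: MDA-kb2 human breast cancer cells carrying an MMTV luciferase reporter; series mostly up to about 92 µM; nearly all actives have a fitted effect of over 25% in size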)
Summary of the method: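 Fluorescence from CellTiter-Fluor, added after 15 hr and read 1 hr later, gave cell viability. Cells were MDA-kb2 exposed to compounds (15 concentrations) in the presence of 3.0uM nilutamide at 37C, 0% CO2.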

[6] = qHTS assay to identify small molecule agonists of the estrogen receptor beta (ER-beta) signaling pathway - cell viability counter screen (AID 1259380; active means well fitted curve in the direction sought with a large enough effect in the repeat runs; an effect the other way counts as inactive or inconclusive; further: nearly all actives have a fitted effect of over 30% in size)
Summary of the method: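 Same-well viability counter screen. Cells: ER-beta-UAS-bla HEK293T, plated 6 hr before compound, in 2% charcoal-stripped FBS. Compound exposure 16 hr, 37C; viability by CellTiter-Glo luminescence after 30 min at room temperature.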

[7] = qHTS assay to identify small molecule antagonists of the estrogen receptor beta (ER-beta) signaling pathway - cell viability counter screen (AID 1259382; active means well fitted curve in the direction sought with a large enough effect in the repeat runs; an effect the other way counts as inactive or inconclusive; further: series mostly up to about 92 µM; nearly all actives have a fitted effect of over 55% in size)
Summary of the method: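 Following a 6 hr plating period, HEK293T cells carrying a UAS-driven beta-lactamase reporter under ER-beta control received compounds and 1nM E2 (final). After 16 hr at 37C and 2 hr substrate loading, CellTiter-Glo luminescence indicated viability.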

[8] = qHTS assay to identify small molecule agonists or antagonists of the thyroid stimulating hormone receptor (TSHR) signaling pathway - wild type cell line counter screen (AID 1259384)
Summary of the method: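 Wild-type Hek293 cells, 800/well, 18 h at 37C, then compound with Ro20-1724 for 30 min RT. cAMP by HTRF (cAMP-d2/anti-cAMP cryptate), 1 h RT, fluorescence read. 15 concentrations, triplicates.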

[9] = target: Thyrotropin receptor (Homo sapiens) (UniProt P16473); assay: qHTS assay to identify small molecule antagonists of the thyroid stimulating hormone receptor (TSHR) signaling pathway (AID 1259385); further: nearly all actives have a fitted effect of over 20% in size
Summary of the method: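 TSHR-HEK293 cells (800/well) plated 18 h, then compounds with Ro20-1724 and TSH at 1.5 ng/mL final, 30 min at room temperature. cAMP quantified by HTRF (cAMP-d2/anti-cAMP-cryptate, 1 h); 15 concentrations in triplicate.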

[10] = qHTS assay to identify small molecule agonists of the estrogen receptor alpha (ER-alpha) signaling pathway in the presence of an antagonist - cell viability counter screen (AID 1259386; active means well fitted curve in the direction sought with a large enough effect in the repeat runs; an effect the other way counts as inactive or inconclusive;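 further: series mostly up to about 92 µM; cells exposed to compounds for 22 h at 37 °C before the viability read; nearly all actives have a fitted effect of over 30% in size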)
Summary of the method: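 Cells are starved of estrogens for 5 days in charcoal-stripped serum, seeded for 24hr and co-treated with ICI-182,780 (10.0nM final) and test compounds. After 22hr at 37C, viability is read as CellTiter-Fluor fluorescence.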

[11] = target: Progesterone receptor (Homo sapiens) (UniProt P06401); assay: qHTS assay to identify small molecule antagonists of the progesterone receptor (PR) signaling pathway (AID 1346795; active means well fitted inhibition curve with a large enough effect in the signal ratio in the repeat runs, not every such curve was filed as active; the % refers to the signal ratio)
Summary of the method: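 PR-UAS-bla HEK293T cells with beta-lactamase reporter under UAS control, in 2% charcoal-stripped FBS, treated with compounds plus 1 nM promegestone (R5020, final) for 16 hr at 37C. Read-out: FRET beta-lactamase substrate fluorescence after 2 hr at room temperature.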

[12] = qHTS assay to identify small molecule antagonists of the progesterone receptor (PR) signaling pathway - cell viability counter screen (AID 1346798; active means well fitted curve in the direction sought with a large enough effect in the repeat runs; an effect the other way counts as inactive or inconclusive; further: series mostly up to about 92 µM; nearly all actives have a fitted effect of over 50% in size)
Summary of the method: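 PR-UAS-bla HEK293T cells, 3,000/well in 2% charcoal-stripped FBS medium, dosed with compounds plus R5020 agonist and incubated 16 h at 37C. Viability then measured in the same wells by CellTiter-Glo luminescence after 30 min at RT.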

[13] = qHTS assay to identify small molecule agonists of the progesterone receptor (PR) signaling pathway - cell viability counter screen (AID 1346799); further: nearly all actives have a fitted effect of over 45% in size
Summary of the method: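 Counter screen in the PR-UAS-bla HEK293T wells (2% charcoal-stripped FBS, 16 h compound exposure at 37 C) after the bla read. CellTiter-Glo added, 30 min at room temperature, luminescence read as cell viability.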

[14] = qHTS assay to identify small molecule antagonists of the TGF-beta/Smad signaling pathway - cell viability counter screen (AID 1346824; active means well fitted curve in the direction sought with a large enough effect in the repeat runs; an effect the other way counts as inactive or inconclusive; further: nearly all actives have a fitted effect of over 50% in size)
Summary of the method: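 SBE-bla HEK 293T cells, incubated overnight, then compound plus 0.25 ng/mL TGF-beta1 (stock added) for 5 hr at 37 C. Viability was read in the same wells by CellTiter-Glo luminescence after 30 min at room temperature.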

[15] = qHTS assay to identify small molecule agonists of the TGF-beta/Smad signaling pathway - cell viability counter screen (AID 1346829; active means well fitted curve in the direction sought with a large enough effect in the repeat runs; an effect the other way counts as inactive or inconclusive; further: top concentration of the series differs between compounds; nearly all actives have a fitted effect of over 45% in size)
Summary of the method: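 HEK 293T SBE-bla line, 5 hr compound exposure at 37 C, multiplexed CellTiter-Glo viability read by luminescence.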

[16] = qHTS assay to identify small molecule agonists of the TGF-beta/Smad signaling pathway (AID 1346859; active means well fitted activation curve with a large enough effect in the signal ratio in the repeat runs, not every such curve was filed as active; the % refers to the signal ratio; further: series mostly up to about 77 µM)
Summary of the method: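 SBE-bla HEK293T cells plated overnight, then compound exposure for 5 h at 37 C. Beta-lactamase reporter read with LiveBLAzer B/G FRET substrate after 2 h at room temperature, fluorescence at 405 nm excitation, 460/530 nm emission.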

[17] = target: Thyrotropin-releasing hormone receptor (Homo sapiens) (UniProt P34981); assay: qHTS assay to identify small molecule antagonists of the thyrotropin-releasing hormone receptor (TRHR) signaling pathway (AID 1346877; active means well fitted inhibition curve with a large enough effect in the repeat runs, not every such curve was filed as active; further: series mostly up to about 51 µM)
Summary of the method: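 Cells (TRHR-HEK293) are plated and kept 18 h at 37 °C/5% CO2. A calcium-sensitive dye is added for 2 h, compound follows for 5 min at room temperature, and TRH is then given at 1 nM final.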

[18] = target: Estrogen receptor (Homo sapiens) (UniProt P03372); assay: qHTS assay to identify small molecule agonists of the estrogen receptor alpha (ER-alpha) signaling pathway in the presence of an antagonist (AID 1259383); further: top concentration of the series differs between compounds; nearly all actives have a fitted effect of over 15% in size
Summary of the method: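 Cells are hormone-deprived for 5 days (charcoal-stripped FBS, no phenol red), plated for 24hr, spiked with 10.0nM ICI-182,780, then dosed at 15 concentrations. After 22hr at 37C, ONE-Glo luminescence reports ERE-luciferase activity.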

[19] = target: Progesterone receptor (Homo sapiens) (UniProt P06401); assay: qHTS assay to identify small molecule agonists of the progesterone receptor (PR) signaling pathway (AID 1346784); further: nearly all actives have a fitted effect of over 30% in size
Summary of the method: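 PR-UAS-bla HEK 293T cells (beta-lactamase reporter under UAS) in 2% charcoal-stripped FBS, dosed with 23 nL compound after 6 hr, incubated 16hr at 37C. LiveBLAzer B/G FRET substrate added, fluorescence read after 2 hours.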

Measured: Potency

Sequence of Estrogen receptor (Homo sapiens) (P03372 whole entry, looked up): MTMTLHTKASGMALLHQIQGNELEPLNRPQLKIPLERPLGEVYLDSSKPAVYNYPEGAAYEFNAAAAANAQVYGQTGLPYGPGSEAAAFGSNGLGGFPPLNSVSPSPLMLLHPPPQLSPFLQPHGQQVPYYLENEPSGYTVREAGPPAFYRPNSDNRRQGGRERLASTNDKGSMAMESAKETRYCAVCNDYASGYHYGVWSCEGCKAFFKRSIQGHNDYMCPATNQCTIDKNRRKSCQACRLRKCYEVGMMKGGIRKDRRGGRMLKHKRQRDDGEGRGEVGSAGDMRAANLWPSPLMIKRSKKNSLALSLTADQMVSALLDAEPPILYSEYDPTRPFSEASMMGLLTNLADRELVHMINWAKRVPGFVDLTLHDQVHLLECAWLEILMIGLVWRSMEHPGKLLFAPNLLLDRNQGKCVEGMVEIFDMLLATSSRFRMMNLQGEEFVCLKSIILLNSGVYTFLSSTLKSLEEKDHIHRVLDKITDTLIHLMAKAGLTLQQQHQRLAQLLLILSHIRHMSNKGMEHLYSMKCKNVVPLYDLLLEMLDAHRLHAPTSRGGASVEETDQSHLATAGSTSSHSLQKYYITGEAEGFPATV
Sequence of Estrogen receptor beta (Homo sapiens) (Q92731 whole entry, looked up): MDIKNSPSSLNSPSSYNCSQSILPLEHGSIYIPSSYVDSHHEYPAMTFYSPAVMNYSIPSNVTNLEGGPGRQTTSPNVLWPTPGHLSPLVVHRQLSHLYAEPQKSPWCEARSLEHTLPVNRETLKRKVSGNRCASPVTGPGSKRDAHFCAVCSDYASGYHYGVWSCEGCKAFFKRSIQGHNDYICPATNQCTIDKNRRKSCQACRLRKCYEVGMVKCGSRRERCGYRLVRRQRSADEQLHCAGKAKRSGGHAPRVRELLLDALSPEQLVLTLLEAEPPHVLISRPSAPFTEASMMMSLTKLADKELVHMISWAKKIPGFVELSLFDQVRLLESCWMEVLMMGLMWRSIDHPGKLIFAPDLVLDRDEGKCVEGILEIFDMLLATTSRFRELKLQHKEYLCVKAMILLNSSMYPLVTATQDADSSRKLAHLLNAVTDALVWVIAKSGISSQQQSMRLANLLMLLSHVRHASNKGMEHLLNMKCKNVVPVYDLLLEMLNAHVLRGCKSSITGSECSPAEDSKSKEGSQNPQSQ
Sequence of Thyrotropin-releasing hormone receptor (Homo sapiens) (P34981 whole entry, looked up): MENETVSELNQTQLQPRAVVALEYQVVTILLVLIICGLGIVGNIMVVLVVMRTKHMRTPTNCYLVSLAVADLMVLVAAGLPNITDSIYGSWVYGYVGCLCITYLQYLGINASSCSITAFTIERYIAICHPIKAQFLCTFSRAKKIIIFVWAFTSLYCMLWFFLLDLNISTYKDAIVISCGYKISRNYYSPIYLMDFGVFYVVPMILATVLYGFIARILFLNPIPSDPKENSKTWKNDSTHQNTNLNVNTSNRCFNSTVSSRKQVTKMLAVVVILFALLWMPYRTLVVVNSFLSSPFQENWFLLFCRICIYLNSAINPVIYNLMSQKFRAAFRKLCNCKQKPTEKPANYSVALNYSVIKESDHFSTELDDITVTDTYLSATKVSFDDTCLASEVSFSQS
Sequence of Progesterone receptor (Homo sapiens) (P06401 whole entry, looked up): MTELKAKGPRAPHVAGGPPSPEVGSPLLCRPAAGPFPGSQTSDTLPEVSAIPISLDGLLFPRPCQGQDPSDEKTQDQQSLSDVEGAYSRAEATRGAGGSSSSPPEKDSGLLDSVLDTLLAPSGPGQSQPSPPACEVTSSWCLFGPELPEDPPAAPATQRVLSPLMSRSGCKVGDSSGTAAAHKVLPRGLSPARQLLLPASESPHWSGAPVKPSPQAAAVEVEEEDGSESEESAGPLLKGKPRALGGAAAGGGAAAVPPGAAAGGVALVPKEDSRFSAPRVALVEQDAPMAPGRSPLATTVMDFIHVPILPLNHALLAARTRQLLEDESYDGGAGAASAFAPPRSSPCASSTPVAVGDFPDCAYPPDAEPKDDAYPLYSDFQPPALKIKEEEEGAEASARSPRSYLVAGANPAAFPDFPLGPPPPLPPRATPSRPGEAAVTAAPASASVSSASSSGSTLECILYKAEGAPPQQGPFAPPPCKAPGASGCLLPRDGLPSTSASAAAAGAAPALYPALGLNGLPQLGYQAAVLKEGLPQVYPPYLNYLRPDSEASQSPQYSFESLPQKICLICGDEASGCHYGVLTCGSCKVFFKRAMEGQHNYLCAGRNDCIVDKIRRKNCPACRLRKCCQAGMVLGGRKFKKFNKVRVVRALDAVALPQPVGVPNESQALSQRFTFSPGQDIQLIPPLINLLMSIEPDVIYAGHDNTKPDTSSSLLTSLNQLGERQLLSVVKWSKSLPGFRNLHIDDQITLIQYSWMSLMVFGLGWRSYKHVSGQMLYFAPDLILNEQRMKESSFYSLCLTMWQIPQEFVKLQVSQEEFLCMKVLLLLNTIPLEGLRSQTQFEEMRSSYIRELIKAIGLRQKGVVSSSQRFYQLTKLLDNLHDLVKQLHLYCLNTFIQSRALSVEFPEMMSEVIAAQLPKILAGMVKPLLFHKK
Sequence of Thyrotropin receptor (Homo sapiens) (P16473 whole entry, looked up): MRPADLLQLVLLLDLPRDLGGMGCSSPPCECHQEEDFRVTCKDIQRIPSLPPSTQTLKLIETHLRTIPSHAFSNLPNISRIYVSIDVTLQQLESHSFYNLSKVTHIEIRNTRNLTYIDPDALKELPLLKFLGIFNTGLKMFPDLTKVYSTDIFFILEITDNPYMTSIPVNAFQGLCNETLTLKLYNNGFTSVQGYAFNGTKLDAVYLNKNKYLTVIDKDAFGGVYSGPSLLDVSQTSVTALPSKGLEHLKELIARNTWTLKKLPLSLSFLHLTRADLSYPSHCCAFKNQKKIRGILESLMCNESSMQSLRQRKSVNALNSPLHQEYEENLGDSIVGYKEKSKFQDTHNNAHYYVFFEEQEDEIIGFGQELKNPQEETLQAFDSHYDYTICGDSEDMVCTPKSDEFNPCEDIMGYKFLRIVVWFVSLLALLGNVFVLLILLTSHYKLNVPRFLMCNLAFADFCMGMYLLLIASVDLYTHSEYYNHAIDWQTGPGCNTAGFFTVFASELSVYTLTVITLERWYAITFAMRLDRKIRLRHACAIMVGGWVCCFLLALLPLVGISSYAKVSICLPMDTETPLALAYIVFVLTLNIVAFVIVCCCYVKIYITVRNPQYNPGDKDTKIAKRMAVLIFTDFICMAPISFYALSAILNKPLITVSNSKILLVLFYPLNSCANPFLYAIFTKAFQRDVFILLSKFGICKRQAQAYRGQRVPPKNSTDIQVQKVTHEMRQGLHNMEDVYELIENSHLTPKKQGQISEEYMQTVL

CO[Si](OC)(OC)OC
not listed: [18] | [19]
inactive: all other assays above

COc1nc(C)nc(N)n1
not listed: [7] | [10]
inactive: all other assays above

COc1ccc(COC=O)cc1
not listed: [10]
inactive: all other assays above

CCCCCC[C@@H](CCC)C(=O)O
not listed: [6] | [13]
inactive: all other assays above

Nc1[nH]c(=O)ncc1F
not listed: [6] | [8] | [9] | [17]
inactive: all other assays above

C=C(C)C(=O)NCCCN(C)C
not listed: [7] | [8] | [9] | [14] | [15] | [18]
inactive: all other assays above

O=C(O)CCNC(=O)c1ccc(N=Nc2ccc(O)c(C(=O)O)c2)cc1
not listed: [5] | [6] | [10] | [13]
inactive: all other assays above

CCCCCCCCCCCCCCCCCCOCC(O)CO (stereo unspecified)
not listed: [6] | [10] | [12] | [14] | [17]
inactive: all other assays above
